We go through twelve compounds from PubChem BioAssay (NCATS).

Results filed as inconclusive are left out. The source made the active and inactive calls. Unless noted, calls follow the shape of the dose curve; as a rule, active = well fitted curve in the direction sought with a large enough effect; inconclusive = small, poorly fitted or top-dose-only effect, or another doubt; inactive = no such curve, though single readings can be large; an effect the other way counts as inactive or inconclusive.

Assay [1] can be described thus: S16 Schwann cell PMP22 intronic element beta-lactamase assay (AID 624044; calls by dose curve; also: nearly all actives have a fitted effect of over 15% in size; also: potency is read from the fitted curve at half-maximal effect). In outline: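 Rat S16 Schwann cells with beta-Lac driven by a PMP22 intronic element, compound-treated 24 h at 37 °C. LiveBLAzer FRET B/G read: 460 nm normalized to potassium clavulanate vs DMSO; 535 nm FRET as viability; concentration-effect curves classified.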
In assay [2] the target is Glutaminase kidney isoform, mitochondrial (Homo sapiens) (UniProt O94925). Nature of the assay: qHTS for Inhibitors of Glutaminase (GLS): LOPAC Validation (AID 624146).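 Also: glutamate product detected by oxidase and peroxidase coupled Amplex red fluorescence gain; % is scaled to controls: 0 for no effect and ±100 for the full control effect; nearly all actives have a fitted effect of over 60% in size.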 In outline:
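Coupled fluorescence readout: glutamate oxidase/HRP/Amplex Red detect glutamate formed by hKGA from L-glutamine (1 mM solution added). Buffer 45 mM KH2PO4 pH 8.2, 0.02% Tween-20; reads at t0 and 30 min RT.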
A general note: Quantitative high-throughput screening tests each substance at several concentrations.

Assay [3] in a line: qHTS of Trypanosoma Brucei Inhibitors: LOPAC Validation (AID 624147). Also: 0% is about no effect. In outline:
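Luminescence from Kinase-Glo Plus, added after a 45-minute room-temperature reaction, served as the end-point read-out. The enzyme and substrate were preincubated with compound before ADP (130 uM final) initiated turnover. Concentration-effect curves came from normalized qHTS data.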

Assay [4] deals with Glucagon-like peptide 1 receptor (Homo sapiens) (UniProt P43220). In words: qHTS of GLP-1 Receptor Agonists: LOPAC Validation (AID 624148).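 Also: luminescence from a luciferase reporter switched on by cAMP; 0% is about no effect; higher luminescence signal means agonism.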 The method in brief:
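Agonism scored as increased luciferase luminescence driven by cAMP in HEK293 clones carrying GLP-1R. Cells settled 12 hours, received compound for 4-6 hr at 37 deg C, 5% CO2, and were read after 12 min detection reagent at RT.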

The nature of assay [5]: qHTS of Nrf2 Activators: LOPAC Validation (AID 624149). Also: 0% is about no effect. In outline: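 ARE reporter activation measured in AREc32 firefly luciferase cells after 24 hr compound exposure; Steady-Glo luminescence.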
Assay [6] is described as follows: HTS Assay for Allosteric Antagonists of the Human D2 Dopamine Receptor: Hit Validation in HTRF (AID 624455).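 Also: stable D1 dopamine receptor cell line scored for blocking the D1 response; % is scaled to controls: 0 for no effect and ±100 for the full control effect.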 The method in brief:
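Signal from an HTRF read-out in D1-expressing stable cells gave hit activity as inhibition of the D1 response.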
In general terms: TR-FRET usually uses a lanthanide donor and a delayed reading to cut background.

Assay [7] is described as follows: Cytotoxicity counterscreen for NFkB agonists and antagonists (AID 624476). Also: potency is read from the fitted curve at half-maximal effect. As to conditions: NFkB reporter cell line viability counterscreen. In general terms: The purpose of a counterscreen is to sort out artefacts and off-target activity.
Assay [8] in a line: qHTS Assay for Identification of Small Molecule Agonists for NFkB Signaling Pathway. (AID 624478).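 Also: compounds tested together with TNF alpha at its EC50 of 10 pM; 0% is about no effect.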 How it is done: The TNF alpha/NFkB signaling pathway was assayed in NFkB-bla cells (Invitrogen), a ME-180 cervical carcinoma line containing a stably integrated beta-lactamase reporter gene controlled by a NFkB response element. This reporter is induced by TNF alpha at 10 pM EC50 and inhibited by the proteosome inhibitor MG-132 at approximately 100 nM IC50. The assay was screened at the EC50 of TNF alpha activation to identify activators of TNF alpha/NFkB signaling
Cells were trypsinized, washed in assay medium (AM, OPTI MEM with 0.5% fetal bovine serum, 0.1 mM nonessential amino acids, 1 mM sodium pyruvate, 10mM HEPES pH 7.3, 100U/ml penicillin, and 100 ug/ml streptomycin) and plated at 1000 cells/5 uL/well into black clear-bottom 1536 well plates. After an overnight incubation at 37 C and 5% CO2, 23 nL of compound were delivered by a pin tool, 1 uL of TNF alpha (10 pM final concentration in AM) was added and plates were incubated at 37 C for 5 hrs. One uL of LiveBLAzerTM detector mix (Invitrogen) was added, the plates incubated at room temperature for 2 hrs, and fluorescence intensity at 460 and 530 nm emission was measured at 405 nm excitation by an Envision (Perkin Elmer).

The nature of assay [9]: qHTS Assay for Identification of Small Molecule Antagonists for NFkB Signaling Pathway. (AID 624479; calls by dose curve;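 also: pathway stimulated with TNF alpha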; also: potency is read from the fitted curve at half-maximal effect).
Assay [10] can be described thus: Cell Proliferation Assay against the TMD8 Cell Line (AID 651645).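 Also: cells exposed to compound for 48 h before reading.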 As to conditions: TMD8 DLBCL cell line proliferation/viability; at 46.1 µM (top of the series). The source says: One class of targeted therapeutics showing early clinical success in killing of ABC DLBCL lines are small molecule inhibitors of the Bruton tyrosine kinase (BTK) 11.
Prior to any combination assays, using an NCATS developed oncology compound library called the Mechanism of Interrogation Plate (MIPE), two well studied ABC DLBCL lines (TMD8 and HBL1) were screened using a cell viability assay (CellTiterGlo) and a 12-point titration series for each single agent. These initial experiments offered insight into the concentration range that offered the best coverage of activity and non-activity to assure relevant data is generated. In addition to the viability signature associated with this library, we examined the apoptotic response of each agent versus the TMD8 line as judged by caspase 3/7 activation. Activity was assayed at both 8 and 16 hour time-points to gain an appreciation of which agents induced an apoptotic response in a reasonable timeframe from a therapeutic exposure perspective. MIPE was also assayed for single agent viability in a human mesenchymal stem cell (hMSC) line as a surrogate of each library member's potential therapeutic index.
A total of 500 log growing TMD8 cells are seeded per well in 5 uL of a RPMI with glutamine (or Glutamax), without phenol red plus 5% FBS and 1X Pen/Strep into 1536 -solid white high base tissue culture treated Greiner One Bio Plates (789173-F) using a multidrop combi dispenser and a small sterile cassette. Compounds and controls totaling 23nL per well (negative control DMSO and positive control 9.2 uM Bortezomib-final) are immediately added to the plates using a 1536 head pin tool from Kalypsys. The plates are then covered with stainless steel gasket lids from Kalypsys and incubated for 48 hours at 37C under 95% relative humidity with 5% CO2. After 48 hours, the plates are removed and allowed to reach room temperature before 3 uL of Cell Titer Glo reagent (Promega) is added using an Aurora Flying Reagent Dispenser Bioraptor. The plates are then spun at 1000 rpms to remove bubbles and incubated for 15 minutes at room temperature before read on a ViewLux using a luminescent filter with a 10 second exposure. The relative luciferase units are used to calculated percent activity using DMSO as 100% and Bortezomib as 0%.

Sequence of Glutaminase kidney isoform, mitochondrial (Homo sapiens) (O94925 whole entry, looked up, canonical isoform): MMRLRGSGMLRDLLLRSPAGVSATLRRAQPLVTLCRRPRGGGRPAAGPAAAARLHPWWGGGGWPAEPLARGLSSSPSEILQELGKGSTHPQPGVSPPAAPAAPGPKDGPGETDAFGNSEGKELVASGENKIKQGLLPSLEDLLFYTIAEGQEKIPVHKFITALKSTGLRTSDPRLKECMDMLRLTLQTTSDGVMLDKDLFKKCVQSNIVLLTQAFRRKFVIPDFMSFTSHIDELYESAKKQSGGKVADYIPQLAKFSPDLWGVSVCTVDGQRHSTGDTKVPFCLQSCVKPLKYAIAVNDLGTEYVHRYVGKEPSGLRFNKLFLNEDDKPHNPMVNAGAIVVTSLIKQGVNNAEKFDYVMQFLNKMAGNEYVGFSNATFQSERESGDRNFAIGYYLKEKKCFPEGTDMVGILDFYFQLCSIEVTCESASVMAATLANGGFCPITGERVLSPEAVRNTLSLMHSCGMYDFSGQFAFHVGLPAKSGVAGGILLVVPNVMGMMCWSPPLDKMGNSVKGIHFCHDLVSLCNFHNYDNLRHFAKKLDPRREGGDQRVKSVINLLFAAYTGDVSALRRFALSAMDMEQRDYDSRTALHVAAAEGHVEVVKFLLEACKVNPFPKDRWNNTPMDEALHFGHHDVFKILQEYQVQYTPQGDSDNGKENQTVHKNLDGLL
Sequence of Glucagon-like peptide 1 receptor (Homo sapiens) (P43220 whole entry, looked up): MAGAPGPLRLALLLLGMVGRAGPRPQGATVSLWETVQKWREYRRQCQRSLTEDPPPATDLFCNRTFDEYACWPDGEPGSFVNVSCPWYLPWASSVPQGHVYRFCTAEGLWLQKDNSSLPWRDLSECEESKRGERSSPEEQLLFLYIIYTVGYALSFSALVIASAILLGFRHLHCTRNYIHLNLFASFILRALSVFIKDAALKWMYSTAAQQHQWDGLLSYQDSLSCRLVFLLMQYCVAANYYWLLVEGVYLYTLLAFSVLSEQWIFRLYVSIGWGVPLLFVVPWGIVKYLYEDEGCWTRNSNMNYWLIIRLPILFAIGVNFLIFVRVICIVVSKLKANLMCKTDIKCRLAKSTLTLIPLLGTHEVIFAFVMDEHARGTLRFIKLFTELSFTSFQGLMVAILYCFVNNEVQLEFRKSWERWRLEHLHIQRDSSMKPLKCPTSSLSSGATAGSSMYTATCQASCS

Consider `CCCCCCCCCCCC(CC1OC(=O)C1CCCCCC)OC(=O)C(CC(C)C)NC=O` (stereo not drawn), for which the Potency in assay [1] was 12.6 µM (active).

Consider `Nc1nc2c(c(=O)[nH]1)N(C=O)[C@H](CNc1ccc(C(=O)N[C@@H](CCC(=O)O)C(=O)O)cc1)CN2`, for which, in [1], the Potency entry is “inactive”.

On to `COc1ccc2c(c1OC)C(=O)OC2[C@H]1c2c(cc3c(c2OC)OCO3)CCN1C` (stereo partly drawn), for which the Potency result in assay [1] is “inactive”.

As for `O=c1[nH]c(=O)n([C@H]2C[C@@H](O)[C@@H](CO)O2)cc1C=CBr`, the call in [2], in assay [3], in assay [4], in assay [5] and in assay [6] was inactive.

As to `Cn1c(Nc2ccc(C(F)(F)F)cc2)nc2cc(Oc3ccnc(-c4ncc(C(F)(F)F)[nH]4)c3)ccc21`, the Potency was 20.9 µM (active) in [7] and 1.33 µM (active) in assay [9]. Further, the compound was classed as inactive in [8]. Moreover, the viability (% of control) in assay [10] was determined as 15.6%.

On to `COc1cc(C)c(Sc2cnc(NC(=O)c3ccc(CNC(C)C(C)(C)C)cc3)s2)cc1C(=O)N1CCN(C(C)=O)CC1` (stereo not drawn), for which the outcome in assay [8] was inactive. For the same compound, the Potency in [9] was 26.6 µM (active). For the same compound, in assay [10], the viability (% of control) turned out to be 18.7%.

As to `OCC(O)C(O)C(O)CO` (stereo not drawn), the Potency entry in assay [1] was “inactive”.

As for `COc1ccc2cc([S+]([O-])Cc3ncc(C)c(OC)c3C)nc2c1`, the result in [2], in assay [3], in assay [4], in [5] and in [6] was inactive.

For `COc1ccc([C@@H]2CNC(=O)C2)cc1OC1CCCC1`, in [1], the Potency result was “inactive”.

Turning to `CN[C@H](CC(C)C)C(=O)N[C@H]1C(=O)N[C@@H](CC(N)=O)C(=O)N[C@@H]2C(=O)N[C@H]3C(=O)N[C@H](C(=O)N[C@H](C(=O)O)c4cc(O)cc(O)c4-c4cc3ccc4O)[C@H](O)c3ccc(c(Cl)c3)Oc3cc2cc(c3O[C@@H]2O[C@H](CO)[C@@H](O)[C@H](O)[C@@H]2O[C@H]2C[C@](C)(N)[C@H](O)[C@H](C)O2)Oc2ccc(cc2Cl)[C@H]1O`, the outcome in [2], in assay [3], in [4], in assay [5] and in [6] was inactive.

For `COc1cc2c(cc1OC)[C@@H]1C(=O)c3ccc4c(c3O[C@@H]1CO2)C=CC(C)(C)O4`, the Potency in assay [7] was 26.4 µM (active). Also, the compound was called inactive in assay [8]. In assay [9], the Potency entry was “inactive”. Moreover, the viability (% of control) in [10] was found to be 2.43%.

For the compound `N#Cc1ccc(COC[C@H]2O[C@@H](n3c(NCc4ccc(Cl)c(Cl)c4)nc4c(N)ncnc43)[C@@H](O)[C@@H]2O)cc1`, the compound was called inactive in assay [8]. Further, the viability (% of control) in [10] is 1.09%.
